SMN2 splice up: SMN2 splice variant enhancement; HEK293 SMN2-luciferase splicing reporter, luminescence, 30-36 h; Potency, µM (top dose mostly 46.1 µM), without a hit: at the highest dose activity change, positive = activation, most hits filed as activators; actives 2.8% (n = 210,000); further: % of control where 0% means no effect; nearly all actives have a fitted effect of over 55% in size
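HEK293 cells carry an SMN2 […]–luciferase reporter in which exon 7 inclusion puts luciferase in frame. Cells were plated 10-12 h before compound addition, then incubated 30-36 h at 37C. ONE-Glo luminescence was read; sodium butyrate at 4.5 mM final served as control.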
Rab9 promoter act: Rab9 promoter activation | actives 2.8% (n = 320,000) | Huh7 Rab9 promoter-luciferase reporter, luminescence, 24 h | AID 485297 | Potency, µM (series often up to 9.22 µM), inactives show top-dose activation, negative = inhibition, hits mostly activators; further: % of control where 0% means no effect; nearly all actives have a fitted effect of over 60% in size
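Cells were plated at 1500 per well in reduced-serum medium with 10% FBS and left 2 h. Compound in DMSO was then added for 24 h at 37 °C. Reporter signal was read by luminescence after 10 min with luciferase detection reagent.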
FLuc modulator: firefly luciferase modulation, counter-screen for miR-21 project; P08659; purified FLuc, Km substrates, luminescence inhibition; Potency, µM (highest dose often 57.5 µM), inactives show at the top dose activity change, negative = inhibition, actives largely listed as inhibitors; actives 6.9% (n = 360,000); AID 588342;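 further: plate controls were vehicle for no effect and reference inhibitor for full effect; nearly all actives have a fitted effect of over 55% in size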
Target sequence (P08659 whole entry, looked up): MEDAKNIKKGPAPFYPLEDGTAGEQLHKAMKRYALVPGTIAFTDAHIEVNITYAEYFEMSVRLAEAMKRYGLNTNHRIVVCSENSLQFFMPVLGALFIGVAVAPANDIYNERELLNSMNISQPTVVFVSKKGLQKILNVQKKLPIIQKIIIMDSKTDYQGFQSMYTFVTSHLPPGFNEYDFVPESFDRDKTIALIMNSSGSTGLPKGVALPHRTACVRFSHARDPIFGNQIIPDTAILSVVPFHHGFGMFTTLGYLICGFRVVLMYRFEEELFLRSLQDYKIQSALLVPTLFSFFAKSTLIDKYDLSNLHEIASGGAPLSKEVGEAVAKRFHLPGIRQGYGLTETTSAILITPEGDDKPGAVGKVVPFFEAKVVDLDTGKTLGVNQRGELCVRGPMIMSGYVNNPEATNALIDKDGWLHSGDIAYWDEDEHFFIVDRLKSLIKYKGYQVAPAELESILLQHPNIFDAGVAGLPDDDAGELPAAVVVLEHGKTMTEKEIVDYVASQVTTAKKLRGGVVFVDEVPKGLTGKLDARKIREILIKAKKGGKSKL
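Purified P. pyralis luciferase, 10 nM final, with Km-level 10 uM D-luciferin and 10 uM ATP in 50 mM Tris acetate pH 7.5, 10 mM Mg acetate, 0.01% Tween-20, 0.05% BSA; 6-point qHTS titration about 60 µM downward; luminescence read.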
KinaseGlo FLuc: counter-screen: inhibitors of Kinase-Glo firefly luciferase. Q27757. Kinase-Glo luciferase, ATP luminescence, 8 min. Potency, µM (highest dose often 38.3 µM), for inactives: at the highest dose activity change, negative = inhibition, actives largely listed as inhibitors. actives 0.28% (n = 200,000); further: on the % scale 0 is the no-effect control and ±100 the full control effect; nearly all actives have a fitted effect of over 60% in size
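Compounds were added to a substrate mix at pH 7.2 (50 mM imidazole, 10 uM ATP, within the enzyme's linear range), followed by Kinase-Glo detection reagent; luminescence was measured after 8 minutes at ambient temperature.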
NPC1 prom act: activators of NPC1 promoter; actives 2.4% (n = 320,000); Potency, µM (top dose mostly 9.22 µM), for the others: top-dose activation, most hits filed as activators; Huh7 NPC1 promoter luciferase reporter, 24 h; further: % of control where 0% means no effect; nearly all actives have a fitted effect of over 60% in size
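Stably transfected Huh7 (NPC1 promoter→luciferase), 1500 cells/well in Opti-MEM + 10% FBS, 2 h settle, then compound 24 h at 37 °C. Luminescence after 10 min with Amplite reagent.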
* = called active by the depositor; u = inconclusive; x = not tested or not shown; [ ] = remark or other dose. Hits are enriched below; roughly 7.3% of the tested compounds scored in any of these assays. The call rests on the fitted dose curve; in most records, active means well fitted curve in the direction sought with a large enough effect; inconclusive means small, poorly fitted or top-dose-only effect, or another doubt; inactive means no such curve, though single readings can be large; an effect the other way counts as inactive or inconclusive. Potency means the concentration at half of the fitted maximal effect.

SMILES	SMN2 splice up	Rab9 promoter act	FLuc modulator	KinaseGlo FLuc	NPC1 prom act
COc1ccc(C(=O)Nc2nnc(S(=O)(=O)N3CCCc4ccccc43)s2)cc1	x	x	-5.3%	x	x
O=C(O)c1cccc(-c2nnn(Cc3ccccc3)n2)c1	2.51µM*	0.708µM*	10.7µM*	2.2%	1.41µM*
Cn1c2ccccc2c(=O)c2ccc(C#CC3(N)CCCCC3)cc21	x	2µM*	6.75µM*	x	3.98µM*
CCNC(=S)N/N=C/c1sc(N2CCCCC2)nc1-c1cccs1	x	u	1.9µM*	11.2µM*	26.1%
CCCc1cc(=O)[nH]c(Nc2cc(C)ccc2OC)n1	5.1%	x	-1.1%	x	x
O=C(NC(=S)Nc1ccccc1N1CCOCC1)c1cccs1	-6.6%	-1.9%	-4.9%	-4.1%	0.1%
CC(=O)Nc1ccc(Nc2nc(-c3sc(C)nc3C)cs2)cc1	x	-0.9%	21.3µM*	x	-5.0%
Clc1ccc(-c2csc(Nc3cccnc3)n2)cc1	x	27.4%	-19.6%	x	u
Cc1ccc(C(=O)Nc2ccc3c(c2)OCO3)cc1S(=O)(=O)N1CCCC1	24.4%	u	12µM*	0.2%	u
Cc1ccc(N2C(=O)CS(=O)C(c3ccccc3)C2=O)cc1C (stereo not drawn)	-2.8%	11.5%	12µM*	0.3%	4.0%
CCOC(=O)c1c(C)[nH]c(C)c1S(=O)(=O)N1CCCC(C(=O)N2CCN(c3ccccc3F)CC2)C1 (stereo not drawn)	x	x	-7.9%	x	x
COc1cccc(Nc2ncc3nc(-c4ccccc4)c(=O)n(C[C@H]4CCCO4)c3n2)c1	-15.9%	x	x	-1.3%	x
COC(=O)c1scc(-c2ccc(C)cc2)c1S(=O)(=O)N1CCN(c2ccc(OC)cc2)CC1	x	x	4.2%	x	x
CCCCN(C)CC(O)Cn1cc(/C=C/C(=O)c2ccc(OCC)cc2)c2ccccc21 (stereo not drawn)	-82.5%	-4.1%	16.9µM*	x	-1.2%
CCOc1ccc(NC(=O)c2ccccc2OCC(=O)c2ccccc2)cc1	-12.0%	u	2.13µM*	7.8%	23.3%
Nc1nc(N)c2nn(-c3ccc(C(=O)O)cc3)nc2n1	3.1%[9.22 µM]	x	x	-0.1%[7.66 µM]	x
COc1cccc(-c2nn(C)c3sc(C(=O)N4CCN(c5cccc(C)c5)C(C)C4)cc23)c1 (stereo not drawn)	-30.0%	x	-0.2%	x	x
Cc1ccc2nc(-c3cccc(NC(=O)c4cccc5ccccc45)c3)oc2c1	-9.2%	x	2.13µM*	x	x
COc1ccc(-n2cnc3cc(C(=O)N4CCOCC4)ccc32)cc1	x	u	u	x	24.0%
Cc1ccc(-n2cc(CNCCN3CCOC3=O)c(-c3ccc(F)cc3)n2)cc1	x	13.7%	7.57µM*	-3.3%	-2.1%
O=C(CSc1nnc(Nc2ccccc2F)s1)Nc1cccc(S(=O)(=O)N2CCCCC2)c1	5.6%	4.4%	13.5µM*	-4.7%	0.7%
NC(=O)C1=C[C@H](C2CCCCC2)C[C@H](OCc2ccc(CO)cc2)O1	x	3.16µM*	10.7µM*	x	2.51µM*
CCCN(Cc1cccs1)C(=O)Nc1cc(Cl)c(OC)cc1OC	x	x	-14.2%	x	x
Cc1cc2nc(CO)[nH]c2cc1C	x	-3.5%	-10.5%	x	-1.4%
CC(=O)Nc1ccc(NC(=O)c2cc(-c3cccs3)on2)cc1	x	x	-8.8%	x	x
SMILES	SMN2 splice up	Rab9 promoter act	FLuc modulator	KinaseGlo FLuc	NPC1 prom act
CN1CCN(C(=O)c2ccc(COc3ccc(C(C)(C)C)cc3)o2)CC1	u	u	8.49µM*	-0.1%	u
O=C(/C=C/c1cccc2ccccc12)N1CCOCC1	x	u	15.1µM*	x	u
CC(C)(C)c1ccc(-n2ncc3c2CCCC3NC(=O)c2cnccn2)cc1 (stereo not drawn)	x	-14.3%	23.9µM*	x	-15.0%
COc1ccc(/C=C(\C#N)C(=O)N=CN(C)C)cc1	-5.3%	-1.8%	13.5µM*	-4.6%	-0.4%
COc1cccc(NC(=O)CSc2c(C)cnc3c2c(=O)n(C)c(=O)n3C)c1	x	x	-6.8%	x	x
Nc1ccc(Cc2nc3cc4ccccc4cc3[nH]2)cc1	12.6µM*	u	19µM*	-4.4%	u
COc1ccc(N(CC(=O)NCCc2cccc(C)c2)S(=O)(=O)c2c(C)nn(C)c2C)cc1	-13.2%	x	4.1%	x	x
COCc1cc(C)nc2sc(C(=O)Nc3ccc(C(C)=O)cc3)c(N)c12	u	x	-14.0%	x	x
CCCCSc1nnc(-c2ccc(C)cc2)n1C	u	3.55µM*	u	-3.7%	3.98µM*
COc1ccc(/C=C(/CC(=O)Nc2ccccc2)c2nc3ccccc3s2)cc1	-22.1%	27.0%	21.3µM*	-3.8%	13.1%

Screening results from PubChem.
